Laboratory results reported in PubChem BioAssay (EPA / NIEHS).
Records with an inconclusive call do not appear. Calls of active or inactive are those of the source. Rule for the calls, unless noted: active = hit-call score of the fitted dose curve at least 0.9, where 1 is the maximum; inactive = score below 0.9.

How the values were obtained:
[1] = ACEA_ER_80hr: ACEA Biosciences xCELLigence Real-Time Cell Analysis on Estrogen Receptor Agonism for Proliferation (AID 2282667; active = hit-call score of the fitted dose curve at least 0.9, where 1 is the maximum); conditions: T47D proliferation, impedance (xCELLigence), 80 h
Procedure, shortened: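 T-47D cells monitored by electrical impedance (xCELLigence) with compound present throughout; 80 h timepoint, positive-direction fitting versus DMSO. Eight-point 1:4 dilutions from 100 uM final, duplicate plates.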

[2] = APR_HepG2_CellCycleArrest_24hr: Apredica 24-hour HepG2 Assay for Cell Cycle Arrest (AID 2282905); conditions: imaging, actives raise or lower the signal;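 note: cell cycle arrest scored as ratio of 2N to 4N nuclear DNA content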
Procedure, shortened: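 Compounds at 0.39–200 uM (0.5% DMSO) for 24 h, then fixed and Hoechst 33342 stained. Cell-cycle analysis of nuclear DNA content by high-content imaging, fitted bidirectionally versus DMSO.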

[3] = APR_HepG2_NuclearSize_24hr: Apredica 24-hour HepG2 Assay for Nuclear Size (AID 2282907); conditions: high-content imaging, actives raise or lower the signal
Procedure, shortened: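 HepG2 cells exposed 24 h to compounds at 0.39–200 uM (0.5% DMSO), fixed, Hoechst 33342 stained and imaged at 20x; nuclear diameter measured by automated image analysis, fitted bidirectionally against DMSO controls.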

[4] = APR_HepG2_CellLoss_24hr: Apredica 24-hour HepG2 Assay for Cell Loss (AID 2282908); conditions: high-content imaging;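 for AC50: fit in both directions so a hit may be cell loss or gain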
Procedure, shortened: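 HepG2 cells exposed 24 hr to 0.39–200 uM compound in duplicate at 0.5% v/v final DMSO. Cells fixed in 3.7% formaldehyde and Hoechst 33342-stained. Cell number came from nuclear imaging at 20x. Bidirectional fit versus DMSO.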

[5] = APR_HepG2_MitoticArrest_24hr: Apredica 24-hour HepG2 Assay for Mitotic Arrest (AID 2282910); conditions: high-content imaging, actives raise or lower the signal
Procedure, shortened: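 Compounds are dosed onto HepG2 cells across ten concentrations up to 200 uM for 24 hr. Cells are then fixed in 3.7% formaldehyde, permeabilised, and labelled for phospho-histone H3 and nuclei; images are scored by cell cycle analysis and fitted bidirectionally relative to DMSO.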

[6] = APR_HepG2_MitoMembPot_24hr: Apredica 24-hour HepG2 Assay for Mitochondrial Membrane Potential (AID 2282911); conditions: imaging, actives raise or lower the signal
Procedure, shortened: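 HepG2 cells exposed 24 h to 0.39–200 uM compounds in duplicate, 0.5% v/v DMSO final. MitoTracker Red CMXRos 250 nM loaded 30 min before formaldehyde fixation; high-content imaging at 20x, bidirectional fit versus DMSO.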

[7] = APR_HepG2_MitoMass_24hr: Apredica 24-hour HepG2 Assay for Mitochondrial Mass (AID 2282912); conditions: high-content imaging, actives raise or lower the signal
Procedure, shortened: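 HepG2 cells exposed 24 hr to 0.39–200 uM compound, 0.5% v/v DMSO, in duplicate. Stained before fixation with 250 nM MitoTracker Red CMXRos for 30 min, then imaged at 20x with Hoechst nuclei. Fitted in both directions against DMSO.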

[8] = APR_HepG2_CellCycleArrest_72hr: Apredica 72-hour HepG2 Assay for Cell Cycle Arrest (AID 2282914); conditions: high-content imaging, actives raise or lower the signal
Procedure, shortened: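 HepG2 cells exposed 72 h in duplicate to 0.39–200 uM compound, 0.5% DMSO final. Formaldehyde-fixed, Hoechst 33342-stained nuclei imaged at 20x, six fields per well; DNA content per valid cell quantified by cell-cycle image analysis, bidirectional fit versus DMSO.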

[9] = APR_HepG2_p53Act_24hr: Apredica 24-hour HepG2 Assay for p53 Activation (AID 2282913); conditions: high-content imaging, actives raise or lower the signal;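 note: p53 protein immunofluorescence averaged per cell in HepG2 with Hoechst nuclei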
Procedure, shortened: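 HepG2 cells exposed 24 h to compounds at 0.39–200 uM in duplicate, 0.5% v/v DMSO final; fixed, permeabilized, stained with anti-p53 antibody and Hoechst 33342; fluorescence imaging; bidirectional curve fit versus DMSO.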

Structure (SMILES)	outcome [1]	outcome [2]	outcome [3]	AC50 [4]	outcome [5]	outcome [6]	outcome [7]	outcome [8]	outcome [4]	outcome [9]	AC50 [1]	AC50 [8]	AC50 [2]	AC50 [5]	AC50 [9]	AC50 [7]
CCOP(=S)(Oc1ccc([N+](=O)[O-])cc1)c1ccccc1 (centres undefined)	inactive	inactive	inactive	41.1 µM (active)	inactive	inactive	inactive	inactive	–	–	–	–	–	–	–	–
CC(Cl)(Cl)C(=O)O	inactive	inactive	inactive	–	inactive	inactive	inactive	inactive	inactive	–	–	–	–	–	–	–
CC(C)(C)OOC(C)(C)C	inactive	inactive	inactive	–	inactive	inactive	inactive	inactive	inactive	inactive	–	–	–	–	–	–
CCCCCCCc1ccc(O)cc1	–	inactive	inactive	–	inactive	inactive	inactive	inactive	inactive	–	0.402 µM (active)	–	–	–	–	–
Cc1ccc([N+](=O)[O-])cc1C	inactive	inactive	inactive	–	inactive	inactive	inactive	inactive	inactive	–	–	–	–	–	–	–
CC(Cc1ccc(OCC(=O)O)cc1)NCC(O)c1csc(C(F)(F)F)n1 (centres undefined)	inactive	inactive	inactive	–	inactive	inactive	inactive	inactive	inactive	inactive	–	–	–	–	–	–
Cc1ccc(N)cc1N	inactive	inactive	inactive	–	inactive	inactive	inactive	inactive	inactive	inactive	–	–	–	–	–	–
OCC1CO1 (centres undefined)	–	inactive	inactive	–	inactive	inactive	inactive	inactive	inactive	inactive	–	–	–	–	–	–
CCOc1ccc(C(C)(C)COCc2cccc(Oc3ccccc3)c2)cc1	inactive	inactive	inactive	–	inactive	inactive	inactive	–	inactive	inactive	–	85.5 µM (active)	–	–	–	–
CN(C)C(=O)Cl	–	inactive	inactive	–	inactive	inactive	inactive	inactive	inactive	–	38.7 µM (active)	–	–	–	–	–
O=P(Oc1ccccc1)(Oc1ccccc1)Oc1ccccc1	–	–	inactive	63.2 µM (active)	–	inactive	inactive	–	–	–	–	75.5 µM (active)	83.5 µM (active)	67.5 µM (active)	67.6 µM (active)	–
CCNc1nc(Cl)nc(NC(C)(C)C)n1	–	inactive	inactive	–	inactive	inactive	inactive	inactive	inactive	–	–	–	–	–	–	–
O=[N+]([O-])c1ccc(Cl)c(Cl)c1	inactive	inactive	inactive	–	inactive	inactive	inactive	inactive	inactive	–	–	–	–	–	–	–
ClC(Cl)c1ccccc1	inactive	inactive	inactive	–	inactive	inactive	inactive	inactive	inactive	–	–	–	–	–	–	–
CCCCN(CCCC)N=O	inactive	inactive	inactive	–	inactive	inactive	inactive	inactive	inactive	inactive	–	–	–	–	–	–
ClC1=C(Cl)C2(Cl)C3C(Cl)C(Cl)CC3C1(Cl)C2(Cl)Cl (centres undefined)	–	–	inactive	69.4 µM (active)	–	inactive	–	inactive	–	–	–	–	27.8 µM (active)	65.1 µM (active)	82.6 µM (active)	48.9 µM (active)
COCCOCCO	–	inactive	inactive	–	inactive	inactive	inactive	inactive	inactive	–	–	–	–	–	–	–
O=C(O)C1C(C(=O)O)C2(Cl)C(Cl)=C(Cl)C1(Cl)C2(Cl)Cl (centres undefined)	–	inactive	inactive	–	inactive	inactive	inactive	inactive	inactive	inactive	–	–	–	–	–	–
CCCCc1ccccc1	–	inactive	inactive	–	inactive	inactive	inactive	inactive	inactive	–	–	–	–	–	–	–
